# Compound activity: PubChem BioAssay, National Center for Advancing Translational Sciences (NCATS)
# Compounds with a hit are over-represented: about 0.99% of the library has one in this group of screens.
# TRHR enhancer – qHTS for Small Molecule Agonists and Allosteric Enhancers of Human TRH Receptor: Primary Screen for Enhancers; enhancement, % at 2 µM; TRHR cells, fluo-8 calcium fluorescence, EC20 TRH enhancement; AID 493056, 2011; actives 0.66% (n = 360,000); Thyrotropin-releasing hormone receptor (Homo sapiens), P34981; in the data active = enhancement above about 30%
#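 TRHR-expressing cells loaded with fluo-8 calcium dye were read kinetically (ex 480/em 530) during compound addition, then stimulated with an EC20 of TRH (10 nM final). Enhancement of the Gq-mediated intracellular calcium response was scored.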
# TRPV1 agonist – HTS Assay for Compounds that Act as Agonists of the Vanilloid Receptor 1; Transient receptor potential cation channel subfamily V member 1 (Homo sapiens), Q8NER1; TRPV1-expressing cells, Fluo-8 calcium influx, agonist mode; activation, % at 8.33 µM; actives 0.19% (n = 320,000); AID 540275, 2011; in the data active = activation above about 80%; inconclusive = between about 30% and that limit
#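 Fluo-8 calcium influx in TRPV1-expressing cells, kinetic read (ex 480/em 520 nm). Compound added and read 3 min for agonist activity, followed by capsaicin at EC20 final and 2 min further read for enhancement.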
# TRHR ag – qHTS for Small Molecule Agonists and Allosteric Enhancers of Human TRH Receptor: Primary Screen for Agonists. Thyrotropin-releasing hormone receptor (Homo sapiens), P34981. AID 493084, 2011. activation, % at 2 µM. actives 0.18% (n = 360,000). TRHR cells, calcium flux fluo-8, FDSS agonist mode; in the data active = activation above about 30%
#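 In this calcium-flux screen, cells bearing human TRHR are dye-loaded with fluo-8, baselined for 10 cycles, then exposed to library compounds; positive kinetic calcium responses during the agonist phase mark hits, with TRH as control.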
# TRPV1 PAM – HTS Assay for Compounds that Act as Potentiators of the Vanilloid Receptor 1; Transient receptor potential cation channel subfamily V member 1 (Homo sapiens), Q8NER1; TRPV1-expressing cells, Fluo-8 calcium influx, capsaicin EC20 potentiation; potentiation, % at 8.33 µM; actives 0.02% (n = 320,000); in the data active = potentiation above about 80%; inconclusive = between about 30% and that limit
#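 Cells expressing TRPV1 were dye-loaded with Fluo-8 and read kinetically: 10 s baseline, 3 min after compound (agonist portion), then 2 min after EC20 capsaicin (allosteric enhancer portion). Calcium-bound dye fluorescence at 480/520 nm.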
# TRPML1 ag – qHTS for Agonists of the Human Mucolipin Transient Receptor Potential 1 (TRPML1). actives 0.12% (n = 410,000). TRPML1-expressing cells, Ca2+ dye fluorescence, FDSS. activation, % (no concentration beside the values). Mucolipin-1 (Homo sapiens), Q9GZU1; in the data active = activation above about 50%; inconclusive = mostly about 30% to 49%
# Target sequence (Q9GZU1 whole entry, looked up): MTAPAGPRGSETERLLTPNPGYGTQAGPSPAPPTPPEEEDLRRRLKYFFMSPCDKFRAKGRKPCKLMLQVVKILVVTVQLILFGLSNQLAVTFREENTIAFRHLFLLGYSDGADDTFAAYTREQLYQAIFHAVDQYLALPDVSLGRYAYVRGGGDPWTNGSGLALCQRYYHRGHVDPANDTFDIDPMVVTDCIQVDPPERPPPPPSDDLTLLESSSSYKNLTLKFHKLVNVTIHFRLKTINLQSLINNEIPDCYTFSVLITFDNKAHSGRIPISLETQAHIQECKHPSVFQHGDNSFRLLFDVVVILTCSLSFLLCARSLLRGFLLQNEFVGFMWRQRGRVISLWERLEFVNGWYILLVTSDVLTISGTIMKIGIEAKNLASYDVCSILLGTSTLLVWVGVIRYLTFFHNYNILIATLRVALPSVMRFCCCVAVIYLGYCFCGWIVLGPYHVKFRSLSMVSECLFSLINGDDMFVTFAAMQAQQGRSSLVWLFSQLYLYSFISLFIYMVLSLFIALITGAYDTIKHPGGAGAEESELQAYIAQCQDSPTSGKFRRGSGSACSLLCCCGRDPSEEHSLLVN
#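 Tetracycline-induced TRPML1-DL cells are seeded and incubated overnight before loading with a no-wash Ca2+ dye and quencher. Agonist activity is taken from the 110 s fluorescence read following compound pin-transfer on an FDSS, before EC80 54-4 challenge.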
# TRPML1 blocker – qHTS for Inhibitors of the Human Mucolipin Transient Receptor Potential 1 (TRPML1); actives 0.02% (n = 390,000); activity change, negative = inhibition, % (concentration not given with the values); TRPML1-inducible cells, Ca2+ dye fluorescence, FDSS; stronger effect = lower value; inhibition of EC80 agonist-evoked calcium signal; in the data active = activity change below about -50%; inconclusive = between about -30% and that limit;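 also: stimulus is agonist 54-4 at its EC80 concentration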
#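 Calcium fluorescence in TRPML1-DL cells induced overnight with Tet: a 110 s read after compound pin addition, then a 110 s antagonist read after challenge with 54-4 at 4 uM final (EC80).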
# Numbers stand for hits; i = inactive; ? = inconclusive; nt = no result given; ! = repeats disagree.
SMILES,TRHR enhancer,TRPV1 agonist,TRHR ag,TRPV1 PAM,TRPML1 ag,TRPML1 blocker
Cc1ccc(Cn2c3ccccc3c3cnn(CC(=O)Nc4cc(Cl)ccc4C)c(=O)c32)cc1,45,nt,i,nt,i,i
CCOC(=O)N1CCC(NC(=O)c2cnn3c2NC(c2ccco2)CC3C(F)(F)F)CC1 (configuration not stated),32.2,i,i,i,i,i
CC(NC(=S)Nc1ccccc1Cl)C(c1ccccc1)N1CCOCC1 (configuration not stated),i,i,i,i,80,i
COc1ccc(C2C(C(=O)c3cccs3)=C(O)C(=O)N2c2nnc(C)s2)cc1OC (configuration not stated),i,i,192.6,i,i,i
COC(=O)CSc1nc2sc3c(c2c(=O)n1-c1ccc(OC)cc1)CCN(C)C3,33,i,i,i,i,i
O=C1/C(=C/c2ccc(O)c(O)c2)Oc2cc(O)ccc21,i,i,i,i,i,i
CCOC(=O)N1CCN(C(=S)NC2CCCC2)CC1,32.6,i,i,i,i,i
O=C(NCc1ccccc1)C1CCCN(S(=O)(=O)c2ccc(F)cc2)C1 (configuration not stated),36,i,i,i,i,i
O=C(Nc1ccc(F)cc1F)c1cc2ccc3cccnc3c2[nH]1,i,nt,i,nt,i,i
COc1cc2cc(C)c3nnc(SCC(=O)Nc4cc(C)on4)n3c2cc1OC,i,i,i,107.8,i,i
CCCn1c2ccccc2c2cnn(CC(=O)NCCc3ccc(S(N)(=O)=O)cc3)c(=O)c21,i,nt,40,nt,i,i
COc1ccc(OC)c(CNc2ccc3c(c2)CCC3)c1,35,i,i,i,i,i
Cc1ccc(NC(=O)N2C3CCCC2CC(NC(=O)C2CC2)C3)cc1 (configuration not stated),30.1,i,i,i,i,i
Cc1cc(C)nc(/N=C(\N)Nc2ccc(SC(F)F)cc2)n1,i,i,i,i,54.0,i
CCn1cnc2c(Nc3ccc(Cc4cccnc4)cc3)nc(C#N)nc21,i,nt,i,nt,nt,nt
CN(C)c1ccc(C=O)c(O)c1,nt,nt,nt,nt,i,nt
COc1ccc(-c2nn(-c3ccccc3)cc2C(=O)Nc2ccccc2OC)cc1,43.9,nt,i,nt,i,i
CCN(CC)C(=O)c1nn(-c2ccc(OC)cc2)c(=O)c2c(N)scc12,i,nt,i,nt,nt,nt
CN(C)CCNC(=O)CN1C(=O)CCn2nc(-c3cn(C)c4ccccc34)cc21,i,nt,i,nt,i,i
COc1ccc(OC)c(C2c3c(oc4ccc(C)cc4c3=O)C(=O)N2CCCN(C)C)c1 (configuration not stated),i,nt,i,nt,i,i
COc1cc(/C=C2\Oc3cc(O)ccc3C2=O)ccc1O,i,i,33,i,?,i
CCOCCCn1c(=S)[nH]c2cc(C(=O)NCCCN(CC)CC)ccc2c1=O,i,i,i,105,i,i
Cc1cccc(N2C(=O)C(CC(=O)Nc3cccc(F)c3)N(Cc3cccs3)C2=O)c1 (configuration not stated),i,nt,i,nt,i,i
Cc1ccc(S(=O)(=O)Nc2cnc3ccccc3c2)cc1,i,i,i,?,i,i
O=C1c2cccc3c(N4CCCCC4)ccc(c23)C(=O)N1c1ccccc1O,i,?,96,i,58,i
SMILES,TRHR enhancer,TRPV1 agonist,TRHR ag,TRPV1 PAM,TRPML1 ag,TRPML1 blocker
CCC(Cc1ccccc1)NC(=O)CN1C(=O)COc2ccc(S(=O)(=O)N3CCCCCC3)cc21 (configuration not stated),i,nt,i,nt,i,i
Cc1ccc(C)c(Cn2c(=O)n(CCCCCC(=O)NCc3ccc4c(c3)OCO4)c(=O)c3sccc32)c1,i,nt,i,nt,i,i
Cc1ccc(NC(=O)C(NC2CCCc3ccccc32)c2ccccc2)cc1Cl (configuration not stated),32.4,i,i,i,i,i
COc1ccc(C)cc1N(CC(=O)NCCSCc1ccco1)S(=O)(=O)c1ccc(C)cc1,33,i,i,i,i,i
O=C1c2ccccc2-c2onc3ccc(NCc4ccco4)c1c23,i,i,62.6,i,i,i
COc1ccc(OC(=O)COc2ccc(Cl)cc2)cc1,39.1,i,i,i,i,i
Cc1cc(C)c2c(n1)NCCC2,nt,nt,nt,nt,i,nt
CN(C)c1ccc(CCC2C=Cc3ccccc32)cc1 (configuration not stated),nt,nt,nt,nt,i,nt
O=C(c1cc(COc2ccc(F)cc2Cl)on1)N1CCCCCC1,i,i,i,i,i,i
O=C(COC(=O)c1cc(=O)[nH]c2ccccc12)c1ccccc1,i,i,i,i,i,i
O=C(COC(=O)C12CC3CC(CC(Cl)(C3)C1)C2)Nc1ccc2[nH]c(=O)[nH]c2c1,i,?,i,i,i,i
CCOCCCNC(=O)c1ccc2c(=O)n(CCCOCC)c(=S)[nH]c2c1,i,i,i,i,i,i
CN(C)c1ccc(/C=C/N2C=CCc3c2ccc2ccccc32)cc1,nt,nt,nt,nt,i,nt
Cc1ccc(C)c(NC(=O)C(c2ccccc2)N2Cc3ccccc3C2=O)c1 (configuration not stated),32,nt,i,nt,i,i
Cc1cc2c(s1)c1cnn(Cc3ccccc3)c(=O)c1n2C,i,nt,i,nt,nt,nt
CCOc1cc(/C=C/C(=O)c2ccc(OC)c(CN3CCOCC3)c2)cc(Br)c1O,i,i,39.6,i,i,i
N#Cc1cc(C(=O)c2cc(F)ccc2O)cn(-c2nccs2)c1=O,i,?,183.2,i,124.4,i
CCOC(=O)c1c(C)c(C(=O)NCc2ccc(Cl)cc2)c(C)n1C,35,nt,i,nt,i,i
O=C(NC1CCCCCC1)C1CCN(S(=O)(=O)c2ccc(F)cc2)CC1,i,i,i,i,i,i
O=S(=O)(c1cccs1)N1CCN(c2nc(-c3cccs3)nc3ccccc23)CC1,nt,nt,nt,nt,i,nt
CC1(C)Cc2nc3sc4c(N(CCO)CCO)nnnc4c3cc2CO1,30,i,i,i,i,i
COC(=O)c1cc2occc2n1CC(=O)Nc1cccc(SC)c1,i,nt,i,nt,i,i
COc1ccc(N(CC(=O)NC2CCCC2)C(=O)c2ccc(C)s2)c(OC)c1,i,i,i,i,i,i
N#CN1CCC(NS(=O)(=O)c2ccc(F)cc2)CC1,i,nt,i,nt,nt,nt
CCc1nc2c(c(=O)c3ccccc3n2C)c(=O)n1C1CCCCCC1,i,i,39,i,?,i
COc1ccc(NC(=S)NC(C)C(c2ccccc2)N2CCOCC2)cc1 (configuration not stated),i,i,i,i,i,i
CCN1CCc2c(sc(NC(=O)Nc3ccc(Cl)c(Cl)c3)c2C(N)=O)C1,i,82,159,i,81,i
